For assay [1], the system named is Human papillomavirus type 1a protein E7 (residues 44-93). The assay can be described thus: small molecules binding HPV E7 44-93 – biochemical, small-molecule microarray, residues 44-93, 635 nm fluorescence, primary screen (AID 1108).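 Also: E7 fragment applied at 1 µg/mL in TBST for 1 h at 4 C; score combines spot fluorescence with its signal to noise ratio.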 To be noted: fluorescence 635 nm, higher = more signal.
Assay [2] is described as follows: hepatitis C replication reporter changes, two-sided – Huh7 cells, luciferase reporter, HCV replication inhibitor project, primary screen (AID 1109).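 Also: huh7 hepatoma cells harbouring a luciferase neomycin HCV replicon reporter; luciferase luminescence as measure of HCV replicon replication; test concentration not given here.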 Particulars: Huh7 HCV replicon luciferase reporter, 48 h; higher = more signal.
In assay [3] the target is Left-right determination factor 2 (Homo sapiens) (UniProt O00292). The assay can be described thus: small molecules binding LEFTY2 protein – biochemical, small-molecule microarray, 635 nm fluorescence scan, primary screen (AID 1110). Particulars: higher = more signal.
Sequence of Left-right determination factor 2 (Homo sapiens) (O00292 whole entry, looked up): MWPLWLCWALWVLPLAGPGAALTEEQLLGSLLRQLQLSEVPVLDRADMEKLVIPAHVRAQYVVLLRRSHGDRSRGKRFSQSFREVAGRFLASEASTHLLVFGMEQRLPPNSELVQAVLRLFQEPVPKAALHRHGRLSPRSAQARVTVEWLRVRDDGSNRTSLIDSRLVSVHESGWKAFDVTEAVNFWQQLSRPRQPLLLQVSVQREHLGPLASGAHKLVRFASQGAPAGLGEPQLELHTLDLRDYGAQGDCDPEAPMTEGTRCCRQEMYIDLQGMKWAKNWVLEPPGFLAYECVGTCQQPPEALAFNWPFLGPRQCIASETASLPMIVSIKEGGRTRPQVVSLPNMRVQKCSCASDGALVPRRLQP
The target in assay [4] is Calmodulin-1 (Homo sapiens) (UniProt P0DP23). The assay can be described thus: small molecules binding calmodulin-1 with EGTA – biochemical, small-molecule microarray, Cy5-labelled CALM1, profiling panel (AID 1111).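 Also: labelled calmodulin applied in Tris saline Tween buffer holding calcium plus EGTA and DTT.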 To be noted: Cy5-CALM1 binding fluorescence, higher = more signal.
The target is the same in assay [5]. The assay can be described thus: small molecules binding Ca-loaded calmodulin-1 – biochemical, small-molecule microarray, Cy5-labelled CALM1, plus calcium, artefact control for SMM control-protein annotation, profiling panel (AID 1112).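 Also: score merges spot fluorescence with signal to noise from triplicate slides.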 Particulars: Cy5-CALM1 binding fluorescence, higher = more signal.
A short description of assay [6]: probe aWnt5a binding to arrayed compounds – biochemical, biotinylated probe, 635/667 nm fluorescence, primary screen (AID 1113).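 Also: score merges 667 nm fluorescence intensity with signal-to-noise per printed feature.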 To be noted: small-molecule microarray, higher = more signal.
The nature of assay [7]: probe aShh binding to arrayed compounds – biochemical, biotinylated probe, 635/667 nm fluorescence, primary screen (AID 1114).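 Also: probe is biotin-labelled aShh protein from a stem cell growth factor screen; measures binding of labelled protein to compounds printed on the slide; score merges feature fluorescence at 667 nm with signal-to-noise.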 To be noted: small-molecule microarray, higher = more signal.
Assay [8] in a line: probe aNog binding to arrayed compounds – biochemical, biotinylated probe, 635/667 nm fluorescence, primary screen (AID 1115).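 Also: probe is biotinylated aNog protein used at 0.15 µg/mL for 1 h at 4 C; z-score combines 667 nm fluorescence of each spot with its signal to noise.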 Particulars: small-molecule microarray, higher = more signal.
For assay [9], the target named is Torsin-1A-interacting protein 1 (Homo sapiens) (UniProt Q5JTV8). The assay can be described thus: compound microarray binding of lysate hLAP1 – cell lysate, small-molecule microarray, COS7 lysate, 635/667 nm fluorescence, primary screen (AID 1116). To be noted: 635 nm fluorescence, higher = more signal.
Sequence of Torsin-1A-interacting protein 1 (Homo sapiens) (Q5JTV8 whole entry, looked up): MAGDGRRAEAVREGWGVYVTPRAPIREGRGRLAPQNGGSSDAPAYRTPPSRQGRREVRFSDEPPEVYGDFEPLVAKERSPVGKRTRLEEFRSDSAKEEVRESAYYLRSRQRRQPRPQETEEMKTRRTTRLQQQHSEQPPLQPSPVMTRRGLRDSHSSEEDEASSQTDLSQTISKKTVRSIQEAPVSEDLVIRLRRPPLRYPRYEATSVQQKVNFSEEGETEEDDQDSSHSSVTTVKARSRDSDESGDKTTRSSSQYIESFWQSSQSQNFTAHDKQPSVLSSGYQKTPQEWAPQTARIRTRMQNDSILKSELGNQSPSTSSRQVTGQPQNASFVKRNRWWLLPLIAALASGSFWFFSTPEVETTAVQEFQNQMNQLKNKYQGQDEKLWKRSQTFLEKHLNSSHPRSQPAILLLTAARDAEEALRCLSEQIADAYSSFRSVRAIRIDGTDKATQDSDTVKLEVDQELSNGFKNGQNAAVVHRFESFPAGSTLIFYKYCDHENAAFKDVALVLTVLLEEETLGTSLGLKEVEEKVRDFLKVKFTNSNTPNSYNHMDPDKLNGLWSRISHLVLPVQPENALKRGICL
The target in assay [10] is Alpha-bungarotoxin (Bungarus multicinctus) (UniProt P60615). The assay can be described thus: compounds binding labelled alpha-BTX control protein – biochemical, small-molecule microarray, Alexa647 label, 635/667 nm fluorescence, artefact control for SMM control protein annotation, profiling panel (AID 1117). Particulars: alpha-BTX-A647 binding fluorescence, higher = more signal.
Sequence of Alpha-bungarotoxin (Bungarus multicinctus) (P60615 whole entry, looked up): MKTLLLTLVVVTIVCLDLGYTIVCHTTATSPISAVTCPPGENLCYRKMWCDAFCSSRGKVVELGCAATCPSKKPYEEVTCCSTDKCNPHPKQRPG

Assay [11] has as its target Albumin (Bos taurus) (UniProt P02769). Nature of the assay: compounds binding labelled BSA control protein – biochemical, small-molecule microarray, Alexa647 label, 635/667 nm fluorescence, artefact control for SMM control protein annotation, profiling panel (AID 1118).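 Also: score merges 667 nm emission intensity and signal-to-noise per printed compound spot.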 Particulars: BSA-A647 binding, fluorescence 635 nm, higher = more signal.
The nature of assay [12]: probe aXIP binding to arrayed compounds – biochemical, NeuroSMM set, 635/667 nm fluorescence, primary screen (AID 1119).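 Also: probe is the protein aXip251-270 applied at 1 µg/mL to compound-printed slides; binding of probe to printed compounds measured as 667 nm fluorescence plus signal to noise.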 To be noted: small-molecule microarray, higher = more signal, called active from +8 up or from −8 down.
Assay [13] is described as follows: probe aNOTCH3 binding on compound microarray – biochemical, small-molecule microarray, 635/667 nm fluorescence, primary screen (AID 1120).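 Also: probe is a biotin-tagged antibody raised against NOTCH3 rather than NOTCH3 protein; score merges spot fluorescence near 667 nm with spot signal to noise.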 To be noted: higher = more signal.
Assay [14] in a line: probe aNOTCH2 binding on compound microarray – biochemical, small-molecule microarray, 635/667 nm fluorescence, primary screen (AID 1121).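 Also: score merges feature fluorescence read at 667 nm with its signal to noise.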 Particulars: higher = more signal.
Assay [15] has as its target Carbonic anhydrase 2 (Homo sapiens) (UniProt P00918). Nature of the assay: compounds binding carbonic anhydrase 2 – biochemical, small-molecule microarray, Alexa647-labelled CAII, profiling panel (AID 1122). To be noted: CAII-A647 binding fluorescence, higher = more signal.
Assay [16] is described as follows: COS7 lysate on small-molecule microarray, probe aHis, 635 nm (AID 1123).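 Also: z-score combines 667nm fluorescence intensity with signal-to-noise per printed compound spot.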 Particulars: COS7 cell lysate, fluorescence, higher = more signal.
Assay [17] can be described thus: probe aLAP1 signal on lysate-treated microarray – cell lysate, small-molecule microarray, COS7 lysate, primary screen (AID 1124).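 Also: lysate comes from COS7 cells expressing LAP1 and is applied at 0.3 µg/mL; score merges spot fluorescence near 667 nm with signal-to-noise over triplicate slides.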 To be noted: probe aLAP1, fluorescence, higher = more signal.
Assay [18] deals with Sam68 (KHDRBS1). The assay can be described thus: compounds binding KHDRBS1 protein – biochemical, small-molecule microarray, 635 nm fluorescence, primary screen (AID 1125).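 Also: score merges 667 nm channel intensity with signal to noise over triplicate slides.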 Particulars: higher = more signal.
The subject of assay [19] is Chordin-like protein 2 (CHRDL2). Nature of the assay: compounds binding chordin-like 2 – biochemical, small-molecule microarray, 635 nm fluorescence, primary screen (AID 1126).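 Also: printed compound slides probed with Chrdl2 protein at 4 µg/mL for 1 h at 4 C; score merges 667 nm emission intensity with signal to noise over three replicate slides.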 To be noted: fluorescence 635 nm, higher = more signal.
For assay [20], the target named is Concanavalin-A (Canavalia ensiformis) (UniProt P02866). The assay can be described thus: compounds binding concanavalin A lectin – biochemical, small-molecule microarray, Alexa647 label, 635 nm, artefact control for SMM control protein annotation, primary screen (AID 1127).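 Also: z combines 667 nm emission intensity with signal-to-noise across three replicate slides.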 To be noted: ConA-A647 binding fluorescence, higher = more signal.
Sequence of Concanavalin-A (Canavalia ensiformis) (P02866 whole entry, looked up): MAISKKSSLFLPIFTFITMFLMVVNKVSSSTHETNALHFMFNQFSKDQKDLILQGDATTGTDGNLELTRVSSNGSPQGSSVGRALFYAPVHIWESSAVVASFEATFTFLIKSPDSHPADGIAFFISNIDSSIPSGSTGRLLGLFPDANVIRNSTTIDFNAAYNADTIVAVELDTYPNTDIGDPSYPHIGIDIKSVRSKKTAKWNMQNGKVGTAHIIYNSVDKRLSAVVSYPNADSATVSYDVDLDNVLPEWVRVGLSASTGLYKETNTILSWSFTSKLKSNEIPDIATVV

Activity calls are given as the source filed them.

Sequence of Albumin (Bos taurus) (P02769 whole entry, looked up): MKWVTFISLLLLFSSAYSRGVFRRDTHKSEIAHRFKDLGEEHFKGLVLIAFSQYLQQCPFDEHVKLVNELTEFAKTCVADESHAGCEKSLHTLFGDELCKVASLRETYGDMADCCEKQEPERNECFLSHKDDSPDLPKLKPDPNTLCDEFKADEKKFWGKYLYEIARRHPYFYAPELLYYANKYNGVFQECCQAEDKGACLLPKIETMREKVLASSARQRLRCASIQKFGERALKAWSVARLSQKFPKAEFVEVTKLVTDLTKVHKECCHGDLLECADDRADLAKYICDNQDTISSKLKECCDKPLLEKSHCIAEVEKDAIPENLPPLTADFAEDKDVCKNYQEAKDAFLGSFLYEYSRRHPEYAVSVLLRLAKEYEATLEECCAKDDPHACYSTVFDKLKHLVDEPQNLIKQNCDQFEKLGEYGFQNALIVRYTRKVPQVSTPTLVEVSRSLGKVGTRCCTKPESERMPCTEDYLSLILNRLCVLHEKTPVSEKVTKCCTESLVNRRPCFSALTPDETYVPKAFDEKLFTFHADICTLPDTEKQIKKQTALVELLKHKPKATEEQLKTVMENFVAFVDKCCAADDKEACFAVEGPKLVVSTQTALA

Take `CN1CCC(CCCO)=CC1c1cccs1` (stereo not given): the composite z-score in assay [1] was -1.03; in assay [3], -0.0692; in assay [4] it was -0.949; in [5] it was -0.431; in assay [6] it was -0.176; in [7] it was -0.0474. Besides, the composite z-score is -0.305 in [8]; 0.427 in [9]; -0.0493 in assay [10]; -0.552 in [11]; -0.0048 in [13]; -0.148 in assay [14]. In addition, the composite z-score in [15] was 0.74; in assay [16], -0.743; in [17], -0.476; in assay [18], -0.203; in assay [19], -0.154; in assay [20], -0.384. In [2], this compound gave a z-score of -0.132. Moreover, the composite Z-score in assay [12] was 0.639 (inactive).
On to `COc1ccc([Si](C)(C)[C@@H]2[C@@H](CCn3cc(CCO)nn3)O[C@]3(C(=O)N(Cc4cccc(N5C(=O)c6cccc7cccc5c67)c4)c4ccccc43)[C@H]2C)cc1`, for which the composite z-score in assay [1] was 1.37; in assay [3], -0.0227; in assay [4], 0.911; in [5] it was 0.506; in [6], -0.0256; in assay [7] it was -0.0192. In addition, the composite z-score in [8] was 0.406; in assay [9], 0.868; in assay [10], 0.664; in assay [11] it was 0.695; in [13] it was 0.0351; in [14], -0.14. Further, the composite z-score in assay [15] is 0.224; in assay [16] it was 1.01; in [17], 0.222; in assay [18] it was 1.29; in assay [19] it was -0.0468; in assay [20], 0.833. Also, the z-score in assay [2] was -5.22. In [12], the composite Z-score is 0.478 (inactive).
On to `C#CCN1[C@@H](Cc2ccc(O)cc2)C(=O)O[C@H](Cc2ccccc2)[C@@H]1/C=C/C1CC1`, for which the composite z-score in assay [1] is -0.513; in [3], 0.207; in [4], -0.458; in assay [5] it was -0.587; in assay [6] it was -0.18; in assay [7], 0.163. In addition, the composite z-score in assay [8] is -0.113; in assay [9] it was -0.188; in assay [10], 0.0577; in assay [11], -0.545; in assay [13] it was 0.14; in assay [14], -0.14. Further, the composite z-score is 0.117 in assay [15]; -0.225 in assay [16]; 0.472 in assay [17]; -0.329 in assay [18]; 0.498 in assay [19]; -0.457 in [20]. This compound also showed a z-score in assay [2] of -3.22. Besides, the composite Z-score in [12] was 0.228 (inactive).
Turning to `COC(=O)c1c2oc(c1C(=O)OC)C(=O)NC1(CCCCC1)c1cn(nn1)C[C@H](Cc1ccccc1)NC(=O)N[C@H](CO)CC2`, the composite z-score is 0.973 in assay [1]; 0.23 in assay [3]; 0.0166 in [4]; -0.396 in assay [5]; -0.0955 in assay [6]; -0.237 in assay [7]. The composite z-score is -0.321 in assay [8]; 0.227 in [9]; 0.531 in assay [10]; 0.692 in [11]; -0.207 in [13]; -0.167 in assay [14]. Moreover, the composite z-score in assay [15] was 0.269; in [16], 1.75; in [17], -0.0871; in [18], 0.789; in assay [19], 0.296; in assay [20], 0.91. The z-score in assay [2] is -0.791. Further, the composite Z-score in assay [12] was 0.992 (inactive).
As to `COCCOC(=O)N1C(=O)[C@@]2(c3cc(C#CCCO)ccc31)[C@H](c1ccc(O)cc1)N1[C@H](c3ccccc3)[C@H](c3ccccc3)OC(=O)[C@H]1[C@@H]2C(=O)N1CCN(c2ncccn2)CC1`, the composite z-score was found to be 1.17 in assay [1]; 0.613 in assay [3]; 1.42 in assay [4]; 0.374 in assay [5]; 0.594 in [6]; 0.918 in assay [7]. The composite z-score in assay [8] is 2.56; in assay [9], 1.68; in assay [10] it was 1.47; in [11] it was 0.435; in [13], 1.28; in assay [14], 0.51. In addition, the composite z-score in assay [15] turned out to be 0.183; in [16], 2.92; in [17], 0.782; in assay [18], 1.29; in assay [19], 0.677; in [20], 1.16. This compound had a z-score in assay [2] of -0.305. Also, the composite Z-score in assay [12] was 0.982 (inactive).
For the compound `CCCCC(=C=CC[C@@H](O)c1cccc(OCCO)c1)C[C@@H](O)c1ccccn1`, the composite z-score in [1] is 1.35; in assay [3] it was 0.229; in [4], 1.16; in assay [5] it was -0.946; in assay [6] it was -0.0735; in assay [7], -0.0553. Further, the composite z-score in assay [8] was 0.144; in assay [9], 1.25; in assay [10] it was 1.16; in assay [11], 0.416; in assay [13], -0.0881; in [14] it was -0.172. Also, the composite z-score in assay [15] was found to be 0.7; in assay [16] it was 0.617; in assay [17], 0.651; in assay [18], 1.29; in assay [19], 0.263; in assay [20], 0.664. The same compound showed a z-score in [2] of -0.617. The composite Z-score in assay [12] was 0.216 (inactive).
With `C=CCC(OC(C)=O)[C@@H]1[C@@H](N(Cc2cc3ccccc3o2)C(=O)Cc2ccc(OC)cc2)c2cc(OCCCO)ccc2N1C(=O)c1ccc2ccccc2c1` (stereo not given in full), the composite z-score was 0.0806 in [1]; -0.0999 in assay [3]; -0.428 in [4]; 0.174 in [5]; -0.0754 in [6]; 0.0062 in assay [7]. Also, the composite z-score in [8] was -0.125; in assay [9], 0.0296; in assay [10], -0.396; in assay [11] it was 0.234; in assay [13] it was -0.0485; in [14], -0.0652. For the same compound, the composite z-score in [15] was 0.386; in assay [16] it was 0.13; in [17], 0.16; in [18], -0.427; in assay [19], -0.257; in assay [20], -0.439. In assay [2], this compound displayed a z-score of -0.359. The composite Z-score in assay [12] is 0.39 (inactive).

(Values after PubChem BioAssay.)
